# A number with no mark means an inactive call. Calls of active or inactive are those of the source. Calls come from the whole dose curve.
# Target: Gonadotropin-releasing hormone receptor (Homo sapiens) (UniProt P30968)
# Assay: Human gonadotropin-releasing hormone receptor (GnRHR) small molecule agonists, calcium flux assay in GnRHR-HEK293 cells (AID 1920063); note: nearly all actives have a fitted effect of over 35% in size
# Conditions: calcium flux fluorescence, agonist mode; series mostly up to 57.6 µM; activity change: at the top concentration
# Text: National Center for Advancing Translational Sciences [NCATS]
# Division of Preclinical Innovation [DPI]
# U.S. Environmental Protection Agency [EPA]
# National Institutes of Environmental Health Sciences [NIEHS]
# National Toxicology Program [NTP]
# U.S. Food and Drug Administration [FDA]
# Gonadotropin-releasing hormone receptor (GnRHR) is a G-protein-coupled receptor (GPCR) and acts (through phospholipase C) to increase intracellular inositol trisphosphate and then release intracellular calcium stores. Cell-based GnRHR-Hek293 calcium influx assay is using HEK293 cells that have been genetically engineered to express the human GnRHR, which activity can be measured by calcium signaling. A compound/drug can activate (agonist) GnRHR that can be monitored by levels of intracellular calcium.
# GnRHR-HEK293 cells developed by Codex Corp contain human GnRHR reporter gene, which was stably integrated into HEK 293 cells. The compound activation can be detected by fluorescence intensity via calcium flux assay. This cell line has been used to screen the Tox21 10K compound library to identify GnRHR agonists.
# GnRHR-Hek293 cells were dispensed at 1500cells/4uL/well in 1536-well black wall/clear bottom plates using a multidrop dispenser. After the assay plates were incubated at a 37 C/5% CO2 incubator for 18 hours, 4 uL of Calcium Dye Solution was added to each well. The plates were incubated at 37 C for 1 hour. For agonist mode, 23 nL of compounds dissolved in DMSO, positive controls or DMSO only was transferred to the assay plate by a pin tool station. The fluorescence intensity in the plates was measured using FDSS 7000EX kinetic plate reader with a filter set of Ex/Em=480/540 for 3 min at 1 sec intervals. Each test compound was measured at 15 concentrations and in triplicates.
# % is set by controls: 0 for no effect and ±100 for the full control effect; potency is the fitted concentration of half-maximal effect.
# Gonadotropin-releasing hormone receptor (Homo sapiens), sequence (P30968 whole entry, looked up): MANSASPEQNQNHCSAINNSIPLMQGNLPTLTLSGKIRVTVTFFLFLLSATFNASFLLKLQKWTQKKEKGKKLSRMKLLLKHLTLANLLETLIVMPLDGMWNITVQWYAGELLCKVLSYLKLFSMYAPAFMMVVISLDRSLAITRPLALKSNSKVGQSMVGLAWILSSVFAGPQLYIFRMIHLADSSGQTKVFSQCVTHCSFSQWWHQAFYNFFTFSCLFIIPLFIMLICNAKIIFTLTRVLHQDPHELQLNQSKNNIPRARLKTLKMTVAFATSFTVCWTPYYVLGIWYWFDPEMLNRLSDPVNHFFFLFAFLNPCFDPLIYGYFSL
Structure (SMILES),activity change,Potency
C=CC(C)(CCC=C(C)C)OC(=O)c1ccccc1N (stereo not given),0.0787%,
CCOC(=O)C(Cl)C(C)=O (stereo not given),1.68%,
FC(F)C(F)(F)OCC(Cn1cncn1)c1ccc(Cl)cc1Cl (stereo not given),6.58%,
CCCCc1c(C)nc(NCC)nc1OS(=O)(=O)N(C)C,0.39%,
NC1CCC(CC2CCC(N)CC2)CC1 (stereo not given),-1.8%,
CN/C(=N\[N+](=O)[O-])NCC1CCOC1 (stereo not given),-1.16%,
O=C1C(I)=CC(=C(c2cc(I)c(O)c(I)c2)c2ccccc2C(=O)O)C=C1I,"1.15% [at 26.4 µM, stronger effect = higher value]",
Clc1c(Cl)c(Cl)c(Cl)c(Cl)c1Cl,"-0.0134% [at 5.22 µM, stronger effect = higher value]",
O=C(c1ccccc1)C(Cl)Cl,-0.679%,
COP(=O)(OC)SCn1c(=O)oc2cc(Cl)cnc21,-0.269%,
CN1CCN(C(=O)O[C@H]2c3nccnc3C(=O)N2c2ccc(Cl)cn2)CC1,"-1.21% [at 26.4 µM, stronger effect = higher value]",
N#CC(C#N)=Cc1ccc(O)c(O)c1,"2.08% [at 26.4 µM, stronger effect = higher value]",
CCCCS(=O)(=O)Cl,-0.174%,
COc1ccc(C=O)cc1O,0.0722%,
Cc1c(COC(=O)[C@@H]2[C@H](/C=C(\Cl)C(F)(F)F)C2(C)C)cccc1-c1ccccc1,,inactive
CCCCCCCc1ccc(O)cc1,15.5%,
C=CC(=O)N(C)C,0.585%,
CCOP(=O)(Sc1ccccc1)Sc1ccccc1,2.02%,
CC(C)CP(=S)(S)CC(C)C,-0.0879%,
Nc1ccc(Cc2ccc(N)c(Cl)c2)cc1Cl,3.46%,

Structure (SMILES),activity change,Potency
CC(=O)Nc1ccc2c(c1)Cc1ccccc1-2,-1.04%,
O=C(Cl)c1ccccc1F,-2.17%,
CN1C(=O)CN=C(c2ccccc2)c2cc([N+](=O)[O-])ccc21,"-1.28% [at 26.4 µM, stronger effect = higher value]",
CCOP(=S)(OCC)Oc1ccc(S(C)=O)cc1 (stereo not given),-1.03%,
C=CCOC(=O)c1ccccc1N,4.15%,
S=C=NCc1ccccc1,-1.78%,
CC(=O)[C@H]1CC[C@H]2[C@@H]3CC[C@H]4C[C@H](O)CC[C@]4(C)[C@H]3C(=O)C[C@]12C,"6.53% [at 26.4 µM, stronger effect = higher value]",
CCCCCCC(=O)CCCCCC/C=C/C[C@@H](O)[C@H](O)[C@@](N)(CO)C(=O)O,"0.629% [at 11.8 µM, stronger effect = higher value]",
N=C(N)[Se],-0.0381%,
CCCCCCCCCCCCCCCCCCn1cc[n+](C)c1,0.365%,
COP(=O)(OC)O/C(C)=C/C(=O)N(C)C,-0.49%,
O=C(CCCN1CCC2(CC1)C(=O)NCN2c1ccccc1)c1ccc(F)cc1,,6.01 µM (active)
C[C@]12CC[C@@H](O)C[C@@H]1CC[C@@H]1[C@@H]2CC[C@]2(C)C(=O)CC[C@@H]12,5.06%,
CN(C)c1ccc(N)cc1,-0.15%,
CC[C@]1(O)CC[C@H]2[C@@H]3CCC4=CCCC[C@@H]4[C@H]3CC[C@@]21C,"1.15% [at 26.4 µM, stronger effect = higher value]",
O=C(N[C@H](c1ccccc1)[C@@H]1CN2CCC1CC2)c1c(Cl)ccc(C(F)(F)F)c1Cl,5.75%,
CN1[C@@H]2CC[C@H]1CC(OC(=O)c1cc(Cl)cc(Cl)c1)C2 (stereo not given in full),"5.58% [at 26.4 µM, stronger effect = higher value]",
CC(Oc1ccc(Oc2ncc(C(F)(F)F)cc2Cl)cc1)C(=O)O (stereo not given),0.741%,
CCN[C@@H](C)Cc1ccccc1,-0.188%,
O=[N+]([O-])C(Br)(CO)CO,9.98%,
